Growth data for 40 compounds are collected here from PubChem BioAssay (NCI).

Compounds without any hit were thinned out: in the full panel of roughly 83,000, 20% have a hit.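 Interpretation: 100, growth as untreated; towards 0, rising growth inhibition; 0, no net growth; 0 to -100, cell death. Compounds scoring below 10 were considered active.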 Unmarked numbers belong to inactive results. Active and inactive are the calls of the source.

In the test the test system is NCI/ADR-RES ovarian. The experiment in a line: NCI-60 one-dose screen, 48 h (100 = growth as untreated, 0 = no growth, -100 = all killed). To be noted: 10 µM unless noted.
In the case of `O=c1ncc(-c2ccc(C(F)(F)F)cc2)c(NC2CCCCCC2)[nH]1`, the growth is 102%.
With `NS(=O)(=O)N(c1cc(C(F)(F)F)cc(C(F)(F)F)c1)C1CCN(Cc2ccc(C(F)(F)F)cc2)CC1` the figure was 58.2%.
As for `Nc1ccc2c(c1Br)Cc1ccccc1-2`, the growth is 100%.
`CC1C(C)N(C(=O)CCl)c2ccccc2N1C(=O)CCl` (stereo not given): the growth was -7.93% (active).
Turning to `Nc1ccccc1-c1ccn[nH]1`, the growth is 105%.
With `O=C1OC2(c3ccccc31)c1ccccc1-c1ccccc12` the figure was 90.8%; with `O=C(c1ccc(Cl)cc1)c1ccc(Cl)cc1`, 103%.
Then `Nc1ccc2c(c1)C(=O)c1cc(Cl)c(Cl)cc1-2`, with 97.3%; and `COc1cc(/C(Cl)=C/C=C/C(=O)c2c(C)[n+]([O-])c3ccc(Cl)cc3[n+]2[O-])cc(OC)c1OC`, with 31.1%; and `CCSc1ncc(Br)c(Sc2nc(N)nc3nc[nH]c23)n1`, with 33.4%.
Then `O=C1/C(=C/c2ccccc2O)C(=S)SN1Cc1ccco1`, with 110%.
For the compound `N#CC1c2ccccc2C=CN1C(=O)N(c1ccccc1)c1ccccc1` (stereo not given), the growth is 96.2%.
As to `COc1ccc2[nH]c(=O)c(CNc3ccc(Nc4nccc(-c5ccc(Cl)cc5)n4)cc3)cc2c1`, the growth is 92.5%.
Then `Nc1ccc(N=Nc2ccccc2)cc1[N+](=O)[O-]`, with 95.9%; and `OCCN1CCN(CCCN2c3ccccc3Sc3ccc(C(F)(F)F)cc32)CC1`, with 46.8%; and `C1CCC(C(CC2CCCCN2)C2CCCCC2)CC1` (stereo not given), with 14.3%.
With `COc1ccc(C2CC(c3ccc4c(c3)OCO4)=NN2C=O)cc1` (stereo not given) the figure was 103%; with `CC(=O)Nc1c(Cl)cc2c(c1Cl)Cc1cc([N+](=O)[O-])ccc1-2`, 94.8%; with `Cc1ncc(C(=O)Nc2ccc(CN3CCN(C)CC3)c(C(F)(F)F)c2)cc1C#Cc1cncc2ncccc12`, 86.8%.
As for `Cc1cccc2nnc(-c3ccccc3)n12`, the growth was 107%.
Then `Cn1ccnc1C(=O)/C=C/c1ccc(C(=O)Nc2nc3ccccc3[nH]2)cc1`, with 24.6%.
Then `Cc1cc(-c2ccccc2)cc(C)n1`, with 110%; and `Cc1cn(C(C=O)OC(C=O)CO)c(=O)[nH]c1=O` (stereo not given), with 107%; and `COc1cc(-c2nc3nc4sc(C)c(C)c4c(=O)n3[nH]2)cc(OC)c1OC`, with 70.8%.
Turning to `Nc1ccc2c(c1)Cc1cc(Cl)c(Cl)cc1-2`, the growth was 62.9%.
With `CCN(CC)CCCCCCCNc1c2ccc(Cl)cc2nc2ccc(OC)cc12` the figure was 12.7%; with `O=C(Nc1nc(-c2ccc(Cl)cc2)cs1)c1cc(-c2ccc(Br)cc2)nc2ccc(Cl)cc12`, 8.07% (active).
With `Cc1ccc(C(NC(=O)c2ccccc2)c2ccc3cccnc3c2O)cc1` (stereo not given) the figure was 14%.
With `O=[N+]([O-])c1ccc(N=Nc2c(Cl)cc(O)cc2Cl)cc1`, the growth was -19.7% (active).
With `N#Cc1ncc(-c2ccc(C(F)(F)F)cc2)c(NC2CCCCCC2)n1` the figure was 69.8%; with `O=C(O)CNC(=O)C1(N2C(=O)c3ccccc3C2=O)CCCC1`, 110%; with `O=[N+]([O-])c1ccc2[nH]cc(-c3c4ccccc4cc4[nH]c5ccc([N+](=O)[O-])cc5c34)c2c1`, 8.13% (active).
In the case of `COCCCNS(=O)(=O)c1ncnc2nc[nH]c12`, the growth was 99.5%.
Then `O=C1Nc2ccc(Cl)cc2/C1=C/c1cccs1`, with 92.8%.
With `O=C(COc1ccc(/C=C2\Cc3ccccc3C2=O)cc1)c1ccc(Cl)cc1`, the growth is 92.6%.
In the case of `N=C1c2nc3n(c2C(=O)c2nc4n(c21)CCCCC4)CCCCC3`, the growth is 110%.
Then `O=C1N=C(N2CCOCC2)S/C1=C\c1cn(-c2ccccc2)nc1-c1ccccc1`, with 60.2%.
Consider `CCOC(=O)c1sc(NC(=O)COc2cccc(/C=C3\Cc4ccc(Cl)cc4C3=O)c2)nc1C`, for which the growth was 97%.
Consider `C(=C1c2ccccc2-c2ccccc21)c1ccccn1`, for which the growth was 31.1%.
Then `O=C(Nc1ccccc1S)c1ccccc1`, with 98.1%.
